Laboratory results published in PubChem BioAssay (NCI).
About 83,000 compounds went through this panel and 20% of them were active in at least one assay; those are over-represented in the sample as a whole.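 Treatment: one concentration, 48 hours, 96-well format. Scoring: percent growth, with anything below 10 considered active.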 Active and inactive are the calls of the source.

Test system: A498 renal
Test: NCI-60 one-dose screen, 48 h (100 = growth as untreated, 0 = no growth, -100 = all killed)
Conditions: 10 µM unless noted

Compound | growth
CCCCCCCCCCCCCCCCCC(=O)Nc1ccc(O)cc1 | 109% (inactive)
COc1cc(C(=O)Nc2ccc(N(C)C)cc2)cc(OC)c1OC | 82.1% (inactive)
CC(=O)O.[In] | 112% (inactive)
CCn1cnc(C[C@H](NC(=O)[C@@H](NC(=O)Nc2cc(C(F)(F)F)cc(C(F)(F)F)c2)C(C)(C)C)C(=O)OC)c1 | -91.6% [100 µM] (active)
CC(O)c1cc[cH-]c1.[Fe+2].c1cc[cH-]c1 (stereo unspecified) | 103% (inactive)
CC(=O)Nc1ccc(S(=O)(=O)Cl)cc1 | 101% (inactive)
O=C(OCC1CC2(Cl)C(Cl)=C(Cl)C1(Cl)C2(Cl)Cl)C1C(C(=O)OCC2CC3(Cl)C(Cl)=C(Cl)C2(Cl)C3(Cl)Cl)C2(Cl)C(Cl)=C(Cl)C1(Cl)C2(Cl)Cl (stereo unspecified) | 117% (inactive)
CC(=O)NCCN | 97.9% (inactive)
NC(CSC(c1ccccc1)(c1ccccc1)c1ccccc1)C(=O)NCC(=O)O (stereo unspecified) | 65% (inactive)
CC(C)(C)c1cc(C[P+](c2ccc(Cl)cc2)(c2ccc(Cl)cc2)c2ccc(Cl)cc2)cc(C(C)(C)C)c1O | 98.5% (inactive)
CC(C)OCC1CO1 (stereo unspecified) | 117% (inactive)
N#CCc1ncc(-c2ccc(C(F)(F)F)cc2)c(NC2CCCCCC2)n1 | 1.91% [100 µM] (active)
CCCCS(=O)(=O)c1cc(Nc2ccc(O)c3c2C(=O)c2ccccc2C3=O)ccc1C | 126% (inactive)
Cn1c2ccccc2c2ccccc21 | 115% (inactive)
CCCCCCCCC(=O)Nc1ccc(O)cc1 | 102% (inactive)
CCCCN(CCCC)c1ccc(C(=O)O)cc1 | 98.2% (inactive)
